Most compounds without a hit are left out; they make up all but 27% or so of the library.
sEH act = soluble epoxide hydrolase (human) activation | P34913 | purified human sEH enzymatic activity, activator screen | activation, % at 2 µM | 91,000 compounds, 0.04% hits; in the data active = activation above about 37%
sEH inhibitor = inhibitors of human soluble epoxide hydrolase; P34913; recombinant human sEH enzymatic activity assay; inhibition, % at 2 µM; 91,000 compounds, 0.34% hits; AID 707; in the data active = inhibition above about 80%
CYP2C9 activ = increases human cytochrome P450 2C9 activity; recombinant CYP2C9, luciferin-H conversion, luminescence; hits give high values; factor 1 = untreated enzyme, 0 = blocked; P11712; AID 1024; activation factor at 5 µM; 96,000 compounds, 1.4% hits;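 active = activation factor of 2 or more for CYP2C9 at a 5 µM dose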;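 note: 0 = sulfaphenazole-blocked wells and 1 = vehicle-only wells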
CYP2C19 activ = increases human CYP2C19 enzyme activity. activation factor at 5 µM. recombinant CYP2C19, luciferin-H EGE luminescence; hits give high values; 0 = fully inhibited enzyme, 1 = untreated enzyme. AID 1025. 96,000 tested, under 10 active. P33261;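 active = activation factor of at least 2 at 5 µM in the primary screen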;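 note: 0 = wells with 2.5 mM tranylcypromine and 1 = vehicle-only wells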
Target sequence (P33261 whole entry, looked up): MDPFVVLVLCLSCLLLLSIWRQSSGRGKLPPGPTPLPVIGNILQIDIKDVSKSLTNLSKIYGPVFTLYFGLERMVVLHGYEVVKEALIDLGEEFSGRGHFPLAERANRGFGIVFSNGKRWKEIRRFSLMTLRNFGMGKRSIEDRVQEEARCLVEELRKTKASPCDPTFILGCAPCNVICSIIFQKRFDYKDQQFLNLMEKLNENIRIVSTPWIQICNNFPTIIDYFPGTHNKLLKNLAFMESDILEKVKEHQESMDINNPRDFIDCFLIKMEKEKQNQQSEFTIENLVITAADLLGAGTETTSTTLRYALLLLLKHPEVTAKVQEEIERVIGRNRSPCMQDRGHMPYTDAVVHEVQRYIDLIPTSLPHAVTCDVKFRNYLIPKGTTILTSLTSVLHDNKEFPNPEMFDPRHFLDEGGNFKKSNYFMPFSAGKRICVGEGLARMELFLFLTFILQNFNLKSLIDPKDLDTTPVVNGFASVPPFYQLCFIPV
CYP2C19 inhib = human CYP2C19 inhibition | P33261 | CYP2C19 Supersomes, luciferin-H EGE luminescence, 30 min | inhibition, % at 5 µM | 96,000 compounds, 21% hits;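 active = CYP2C19 inhibition above a set limit at 5 µM in the primary screen, cut at about 50% in these data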;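 note: plate controls were negative control wells for no effect and 2.5 mM tranylcypromine positive control for full effect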
CYP2C9 inh = inhibitors of human CYP2C9. 96,000 compounds, 20% hits. CYP2C9 Supersomes, luciferin-H conversion, luminescence. AID 777. P11712. inhibition, % at 5 µM;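 active = blocking of liver enzyme CYP2C9 beyond about 50% at 5 µM, limit read from the data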
Active calls of the source: *; . = no result shown.

SMILES	sEH act	sEH inhibitor	CYP2C9 activ	CYP2C19 activ	CYP2C19 inhib	CYP2C9 inh
CC(Sc1ccsc1[N+](=O)[O-])C(=O)NCCc1ccc(Cl)cc1 (stereo unspecified)	1.1	-2.3	0.3	0.4	57.3*	69.5*
Cc1cccc(N(CC(=O)NC2CCCC2)C(=O)c2cc3cc4cccc(C)c4nc3s2)c1C	-9.4	11.5	0.1	0.7	34.5	89.5*
C=CCn1c(N)cc(=O)nc1SCC(=O)NC(C)c1ccccc1 (stereo unspecified)	6.9	-1.4	1.2	0.5	51.7*	-16.1
CCC(=O)N1CCN(C(=O)CC)C1c1ccccc1	10.7	-9.2	1	0.9	5.4	-1.0
Cc1nc2c(-c3ccccc3)c(C)nn2c(C)c1CCC(=O)O	-0.1	0.0	0.8	0.7	27.1	23.5
O=C(NCc1ccccc1)c1ccc(C(=O)N(C2CCCCC2)C2CCCCC2)cc1	-13.3	13.4	0.8	0.9	8.6	16.7
CCC(C)N1C(=O)CCC1C(=O)O (stereo unspecified)	3.0	-6.0	1.1	1.2	-17.5	-6.8
CC1=CC(C)C(/C=N/n2cnnc2)C(C)C1 (stereo unspecified)	-5.0	6.5	.	.	.	.
CCn1c(Sc2nc(C)nc3scc(-c4cccs4)c23)n[nH]c1=O	6.3	-4.8	0.4	0.4	57.0*	58.3*
CCOC(=O)c1sc(NC(=O)c2cccnc2)c(C#N)c1C	23.1	-24.6	0.1	1	-4.5	94.2*
COc1ccc(NC(=O)C2CCCN2S(=O)(=O)c2ccc(F)cc2)cc1 (stereo unspecified)	4.0	-6.8	0.1	0.4	64.2*	92.6*
O=S(=O)(c1ccc(N2CCCC2)cc1)C(F)(F)F	-0.5	0.1	1.1	1	2.7	-12.2
Cc1ccc(-n2cc(C(=O)c3ccccc3O)cn2)cc1	-0.8	1.9	1.1	0.4	60.7*	-5.2
COCC(=O)Nc1nc2ccc(S(C)(=O)=O)cc2s1	31.6	-29.7	0.2	0.4	62.6*	76.9*
FC(F)(F)c1nc2ccccc2nc1N/N=C\c1ccccc1	-3.2	3.4	0.8	0.8	20.7	24.8
Cc1ccc(CNC(=O)CCCC(=O)O)cc1	4.6	-9.2	0.9	1.1	-10.9	14.5
CCC1CCCCN1CCNC(=O)CNS(=O)(=O)c1ccc2nc(C)sc2c1 (stereo unspecified)	0.3	3.7	0.9	0.9	6.7	8.3
Nc1nc2n(n1)C(c1cccc(Br)c1)CC(c1ccccc1)N2 (stereo unspecified)	-1.1	1.0	0.9	0.8	24.0	11.4
CCCS(=O)(=O)NCCc1cc2ccc(C)cc2[nH]c1=O	-0.7	3.4	.	.	.	.
CN=c1scc(C)n1/N=C/c1ccc(O)c(O)c1O	-1.1	3.0	1	0.9	13.7	1.8
Cc1ccc(CNC(=O)CSc2nc3ccccc3c3nc(C)nn23)cc1	-3.2	1.9	2*	0.8	23.1	-97.6
CCNc1nnc(-c2ccncc2)s1	.	.	0.8	0.3	71.2*	23.1
Clc1cccc(Cl)c1CO/N=C/c1c(-c2ccccc2)nc2n1CCS2	-1.1	-1.6	0.3	1	3.8	72.9*
Cc1c(NC(=O)/C=C/c2cn(-c3ccccc3)nc2-c2ccccc2)c(=O)n(-c2ccccc2)n1C	14.9	-12.7	0.6	0.9	13.3	36.6
CCOC(=O)c1c(C)[nH]c(N=Nc2ccc(C)cc2C)c1C	9.3	-11.0	1	0.8	15.2	-2.1
SMILES	sEH act	sEH inhibitor	CYP2C9 activ	CYP2C19 activ	CYP2C19 inhib	CYP2C9 inh
O=C(Cn1c(C(=O)N2CCN(C3CCCCC3)CC2)cc2sccc21)c1ccccc1	-2.9	4.9	0.3	0.1	87.3*	73.0*
Cc1cccc(N2CCN(C(=O)C3CCCCC3)CC2)c1C	.	.	1.7	0.9	6.7	-70.8
COc1ccc(NC(=O)C2CCCN2C(=O)Nc2ccccc2)cc1OC (stereo unspecified)	1.2	-0.9	.	.	.	.
O=C(COc1ccc(Br)cc1)c1ccc2c(c1)CCCC2	9.8	-6.7	1.6	0.5	51.6*	-62.5
CCOC(=O)c1cc(NC(=O)OC)c(C)nc1C	.	.	1.2	1	-3.8	-21.1
Cc1cccc2cc(C#N)c(NCCCn3ccnc3)nc12	-0.4	-0.1	0	0	98.5*	98.4*
CCOC(=O)c1c(NC(N)=O)sc(C)c1C	-3.9	5.3	0.5	0.8	23.5	51.9*
CCCc1cc(C(N)=O)c(NC(=O)c2ccoc2C)s1	-0.7	4.4	0.1	0.3	67.2*	87.9*
COc1ccc(C(=O)C2CCN(C(=O)c3ccco3)CC2)cc1	.	.	0.8	0.5	51.2*	24.0
CCN(CC)C(=O)CSc1nc2ccc(NC(=O)CSc3nnc(COc4ccccc4C)n3C)cc2s1	-11.7	9.9	0.5	0.5	47.9	46.1

Screening results as filed in PubChem BioAssay.
